# Assays:
# Settings in all cases: treatment time: 24 h
# A549-ACTB-RAB5A = assay: phenotypically active (imaging signature differs from DMSO and reproducible) at any of 0.3-9 uM (binary (1 = active, 0 = inactive)); higher = active
# Summary of the method: (§1)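 After 24 h at 0.3, 1, 3 or 9 µM, with four wells per treatment, fifteen gene-edited A549, HepG2 and WPMY1 reporter lines carrying BFP, GFP and RFP/FusionRed were imaged live. Each well's live-cell features were expressed relative to solvent control wells. Deviation required ≥3 of 4 wells past the 95th percentile of control Euclidean distances, and reproducibility a median replicate Pearson correlation over the 95th percentile of non-replicates. Phenotypic activity rested on both.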
# A549-CANX-COX4 = assay: as above
# Summary of the method: as §1
# A549-GM130-SQSTM1 [1] = assay: as above
# Summary of the method: as §1
# A549-TP53BP1-CLTA = assay: as above
# Summary of the method: as §1
# A549-TUBA1B-RELA [2] = assay: as above
# Summary of the method: as §1
# HepG2-ACTB-RAB5A [3] = assay: as above
# Summary of the method: as §1
# HepG2-CANX-COX4 = assay: as above
# Summary of the method: as §1
# HepG2-GM130-SQSTM1 = assay: as above
# Summary of the method: as §1
# HepG2-TP53BP1-CLTA = assay: as above
# Summary of the method: as §1
# HepG2-TUBA1B-RELA = assay: as above
# Summary of the method: as §1
# WPMY1-ACTB-RAB5A = assay: as above
# Summary of the method: as §1
# WPMY1-CANX-COX4 = assay: as above
# Summary of the method: as §1
# WPMY1-GM130-SQSTM1 [4] = assay: as above
# Summary of the method: as §1
# WPMY1-TP53BP1-CLTA = assay: as above
# Summary of the method: as §1
# WPMY1-TUBA1B-RELA = assay: as above
# Summary of the method: as §1
# WPMY1-GM130-SQSTM1 [5] = assay: lowest phenotypically active concentration; higher = less potent
# Summary of the method: as §1
# A549-GM130-SQSTM1 [6] = assay: as above
# Summary of the method: as §1
# A549-TUBA1B-RELA [7] = assay: as above
# Summary of the method: as §1
# HepG2-ACTB-RAB5A [8] = assay: as above
# Summary of the method: as §1
SMILES,phenotypically active (A549-ACTB-RAB5A),phenotypically active (A549-CANX-COX4),phenotypically active (A549-GM130-SQSTM1 [1]),phenotypically active (A549-TP53BP1-CLTA),phenotypically active (A549-TUBA1B-RELA [2]),phenotypically active (HepG2-ACTB-RAB5A [3]),phenotypically active (HepG2-CANX-COX4),phenotypically active (HepG2-GM130-SQSTM1),phenotypically active (HepG2-TP53BP1-CLTA),phenotypically active (HepG2-TUBA1B-RELA),phenotypically active (WPMY1-ACTB-RAB5A),phenotypically active (WPMY1-CANX-COX4),phenotypically active (WPMY1-GM130-SQSTM1 [4]),phenotypically active (WPMY1-TP53BP1-CLTA),phenotypically active (WPMY1-TUBA1B-RELA),lowest phenotypically active concentration (WPMY1-GM130-SQSTM1 [5]) [µM],lowest phenotypically active concentration (A549-GM130-SQSTM1 [6]) [µM],lowest phenotypically active concentration (A549-TUBA1B-RELA [7]) [µM],lowest phenotypically active concentration (HepG2-ACTB-RAB5A [8]) [µM]
"Cc1c(C)c2c(c(C)c1O)CC[C@@](C)(CCC[C@H](C)CCC[C@H](C)CCCC(C)C)O2 [Tocopherol (R,S)]",0 (inactive),0 (inactive),0 (inactive),0 (inactive),0 (inactive),0 (inactive),1 (active),0 (inactive),0 (inactive),0 (inactive),0 (inactive),0 (inactive),0 (inactive),0 (inactive),0 (inactive),–,–,–,–
C[C@H](NC(=O)c1sccc1OCc1ccc(Cl)cc1)c1ccccc1,0 (inactive),0 (inactive),0 (inactive),1 (active),0 (inactive),0 (inactive),0 (inactive),0 (inactive),0 (inactive),0 (inactive),1 (active),0 (inactive),1 (active),1 (active),0 (inactive),3,–,–,–
COc1ccc(S(=O)(=O)ON=C2C=C(C)C(=O)C(C)=C2)cc1,0 (inactive),0 (inactive),1 (active),0 (inactive),1 (active),0 (inactive),0 (inactive),0 (inactive),0 (inactive),0 (inactive),0 (inactive),0 (inactive),0 (inactive),0 (inactive),1 (active),–,9,9,–
CC(C)[C@@H](C)/C=C/[C@@H](C)[C@H]1CC[C@H]2C3=CC=C4C[C@@H](O)CC[C@]4(C)[C@H]3CC[C@]12C [Ergosterine],0 (inactive),0 (inactive),1 (active),0 (inactive),1 (active),0 (inactive),0 (inactive),1 (active),0 (inactive),0 (inactive),0 (inactive),0 (inactive),0 (inactive),0 (inactive),0 (inactive),–,9,9,–
Nc1nnc2[nH]c3ccccc3nc1-2,0 (inactive),0 (inactive),0 (inactive),0 (inactive),0 (inactive),0 (inactive),1 (active),0 (inactive),0 (inactive),0 (inactive),0 (inactive),0 (inactive),0 (inactive),0 (inactive),0 (inactive),–,–,–,–
Cc1cc(C(=O)Nc2cccc(C(=O)Nc3cccc(C(F)(F)F)c3)c2)on1,0 (inactive),0 (inactive),0 (inactive),0 (inactive),0 (inactive),0 (inactive),1 (active),0 (inactive),0 (inactive),0 (inactive),0 (inactive),0 (inactive),0 (inactive),0 (inactive),0 (inactive),–,–,–,–
CC(C)N(CCCNC(=O)Nc1ccc(C(C)(C)C)cc1)C[C@H]1O[C@@H](n2ccc3c(N)ncnc32)[C@H](O)[C@@H]1O,0 (inactive),0 (inactive),0 (inactive),0 (inactive),0 (inactive),1 (active),0 (inactive),1 (active),1 (active),1 (active),0 (inactive),0 (inactive),0 (inactive),0 (inactive),1 (active),–,–,–,9
O=c1c(O)c(-c2ccc(O)cc2)oc2cc(O)cc(O)c12 [Kaempferol],0 (inactive),0 (inactive),1 (active),0 (inactive),0 (inactive),0 (inactive),0 (inactive),0 (inactive),0 (inactive),0 (inactive),0 (inactive),1 (active),1 (active),1 (active),0 (inactive),9,9,–,–
C[C@H](NC(=O)[C@@H](O)c1cc(F)cc(F)c1)C(=O)N[C@@H]1C(=O)N(C)c2ccccc2-c2ccccc21,0 (inactive),0 (inactive),0 (inactive),0 (inactive),0 (inactive),0 (inactive),1 (active),0 (inactive),0 (inactive),0 (inactive),1 (active),1 (active),1 (active),0 (inactive),0 (inactive),3,–,–,–

# Reference: the supplement of paper PMC7411054
